The list is not random: actives were taken first. Their share in the collection is about 0.43%.
GAA glycogen mod – qHTS Assay for Inhibitors and Activators of Human alpha-Glucosidase Cleavage of Glycogen; recombinant GAA, glycogen substrate, Amplex Red glucose oxidase fluorescence; Potency, µM (series often up to 76.4 µM), actives largely listed as inhibitors; actives 0.38% (n = 300,000); AID 2100, 2009;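 note: the screen sought inhibitors and activators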
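qHTS, 1536-well; enzyme 4 nM final; cpd up to 77 uM; substrate bovine liver glycogen 30 ug; 50 mM citrate/phosphate pH 5.0, 0.01% Tween-20; 37 C, 40 min; Amplex Red detection 45 min RT; Hill fit → AC50.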
N370S GC mod – qHTS Assay for Inhibitors and Activators of N370S glucocerebrosidase as a Potential Chaperone Treatment of Gaucher Disease; actives 0.092% (n = 330,000); Potency, µM (highest dose often 59.4 µM), usual class: inhibitors; N370S GC spleen homogenate, 4MU-glucoside fluorescence
aGal spleen mod – qHTS Assay for Inhibitors and Activators of Human alpha-Galactosidase From Spleen Homogenate; AID 2107, 2009; actives 0.008% (n = 240,000); Potency, µM (titrated, usually from 80 µM), usual class: inhibitors; Alpha-galactosidase A (Homo sapiens), P06280; human spleen homogenate, 4MU-alpha-Gal fluorescence, 40 min
Target sequence (P06280 32-429 limits assumed): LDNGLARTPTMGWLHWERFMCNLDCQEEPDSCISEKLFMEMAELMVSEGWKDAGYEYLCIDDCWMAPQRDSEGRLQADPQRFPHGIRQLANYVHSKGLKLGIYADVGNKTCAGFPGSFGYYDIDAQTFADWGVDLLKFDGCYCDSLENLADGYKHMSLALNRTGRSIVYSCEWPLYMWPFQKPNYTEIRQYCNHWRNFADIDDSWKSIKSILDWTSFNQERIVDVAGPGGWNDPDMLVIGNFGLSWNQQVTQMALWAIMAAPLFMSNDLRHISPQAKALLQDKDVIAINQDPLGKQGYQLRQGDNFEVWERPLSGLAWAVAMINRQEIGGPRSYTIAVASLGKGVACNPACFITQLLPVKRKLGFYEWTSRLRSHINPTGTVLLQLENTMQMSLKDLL
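Inhibition or activation of alpha-galactosidase in human spleen homogenate is scored by 4-MU fluorescence after 40 min at 37C, pH 5.0, with 1 mM substrate. AC50s come from concentration-response fitted to the Hill equation.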
aGlu spleen mod – qHTS Assay for Inhibitors and Activators of Human alpha-Glucosidase From Spleen Homogenate; Lysosomal alpha-glucosidase (Homo sapiens), P10253; human spleen homogenate, 4-MU-alpha-glucoside fluorescence; Potency, µM (doses to about 79.9 µM), most hits filed as inhibitors; actives 0.006% (n = 240,000); AID 2112, 2009
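AC50 values come from Hill-equation fits of concentration-response data, normalized to no-enzyme and full-activity controls. Enzyme source: 1 ug human spleen homogenate; 1 mM fluorogenic 4-MU glucoside, pH 5.0 citrate buffer, 37 C, 40 min.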
GLA inh pH 4.5 – qHTS Assay for Inhibitors of Human alpha-Galactosidase at pH 4.5 | Alpha-galactosidase A (Homo sapiens), P06280 | purified enzyme, 4-MU-alpha-Gal fluorescence, pH 4.5 | activity change, negative = inhibition, % at 105 µM | 230,000 tested, under 10 active | AID 1467, 2008
GAA inh – qHTS Assay for Inhibitors of Human alpha-Glucosidase as a Potential Chaperone Treatment of Pompe Disease; purified human GAA, 4-MU-alpha-glucoside fluorescence; AID 1466, 2008; Potency, µM (top dose mostly 76.9 µM), hits mostly inhibitors; actives 0.005% (n = 200,000)
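qHTS format, compound range up to 77 uM. Human lysosomal enzyme at 4 nM, 400 uM 4-MU glucoside substrate, pH 5.0, 20 min room temperature; fluorescence after alkaline stop gives activity normalized to controls.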
Numbers stand for hits; – = inactive; ? = inconclusive; · = no result shown; ! = a repeat was not active; [ ] = dose if it differs, or a comment. Calls come from the whole dose curve; as a rule, active = well fitted curve in the direction sought with a large enough effect; inconclusive = small, poorly fitted or top-dose-only effect, or another doubt; inactive = no such curve, though single readings can be large; an effect the other way counts as inactive or inconclusive.

SMILES	GAA glycogen mod	N370S GC mod	aGal spleen mod	aGlu spleen mod	GLA inh pH 4.5	GAA inh
N#Cc1c(Cl)cccc1N1CCC(C(N)=O)CC1	4.4µM	–	–	–	–	·
O=C(CC(c1ccccc1)c1cc(Br)ccc1O)NCCN1CCOCC1 (centres undefined)	–	–	39.8µM	–	–	–
O=C1NC(=O)/C(=C/c2cccc3ccccc23)S1	–	–	·	·	·	·
O=C(Nc1ccc([N+](=O)[O-])cc1O)Nc1ccccc1Br	·	–	–	–	·	·
Cc1ccc(/C(O)=C/c2nc3cc(C)ccc3oc2=O)cc1	16µM	–	–	–	–	·
Cn1c2cc([N+](=O)[O-])sc2c2cnn(Cc3ccccc3F)c(=O)c21	·	–	·	·	·	·
CCn1ccnc1CN(C)Cc1cn(-c2cc(C)ccc2C)nc1-c1ccccc1	–	14µM	–	–	–	·
C/C(O)=C\c1nc2ccccc2oc1=O	10µM	–	–	–	–	–
COc1cc(C(C(=O)NC(C)(C)C)N(C(=O)CNC(=O)c2cccs2)c2ccc(C(C)C)cc2)cc(OC)c1OC (centres undefined)	–	–	–	–	–	–
COc1ccc(Br)cc1CNc1ccc(N2CCOCC2)cc1	22.4µM	–	·	·	·	·
COc1ccc(S(=O)(=O)Nc2cc(S(=O)(=O)c3ccccc3)c(O)cc2C)cc1	–	–	·	·	·	·
CC(C)[C@H](N)C(=O)N[C@@H](CCC(N)=O)C(=O)NCC(=O)N[C@@H](CCC(=O)O)C(=O)N[C@@H](CCC(=O)O)C(=O)N[C@@H](CO)C(=O)N[C@@H](CC(N)=O)C(=O)N[C@@H](CC(=O)O)C(=O)N[C@@H](CCCCN)C(=O)O	·	–	–	–	·	·
COc1cccc(/C=N/Nc2ccc(S(=O)(=O)O)cc2)c1O	7.9µM	–	–	–	–	–
CC(CCc1ccccc1)NC(=O)CN1CCN(c2ccc(O)cc2)CC1 (centres undefined)	4.4µM	–	–	–	–	?
CC(C)(C)NC(=O)C(c1ccncc1)N(Cc1cccs1)C(=O)Cn1nnc(-c2cccs2)n1 (centres undefined)	28µM	–	–	–	–	–
CCc1nnc(N/N=C/c2cc(C)c(C)cc2C)n1N	8.91µM	–	·	·	·	·
COc1ccc(N=Cc2c(O)c3ccccc3n2C(C)=O)cc1	–	–	–	–	–	·
Cc1c(C)n(Cc2ccc(F)cc2)c2ccc(C(=O)NCCN3CCOCC3)cc12	–	14µM	·	·	·	·
C/C(=N\Nc1ccc(Cl)cc1)c1ccccn1	7.08µM	–	–	–	–	–
NCCc1ccc(O)c(O)c1	2µM	–	–	–	–	–[15.4 µM]
COc1ccc(-c2nc3cnccn3c2Nc2ccc(C)cc2)cc1	7.1µM	?	–	–	–	–
COc1ccc(Cl)cc1NC(=O)c1ncn(-c2ccccc2)n1	–	·	·	·	·	·
COc1ccc(OC)c(-c2noc(N3CCN(c4ccc(C(C)=O)cc4)CC3)n2)c1	–	·	·	·	·	·
Cc1ccccc1-c1cncnc1NCc1cccs1	·	–	–	–	·	·
CCOc1ccccc1NC(=O)C1CCN(S(=O)(=O)c2c(C)noc2/C=C/c2ccco2)CC1	–	·	·	·	·	·
SMILES	GAA glycogen mod	N370S GC mod	aGal spleen mod	aGlu spleen mod	GLA inh pH 4.5	GAA inh
CC12C=C(/C=C/c3ccc(C(F)(F)F)cc3)C(C)(C1)C(c1ccc(C(F)(F)F)cc1)CC2=O (centres undefined)	·	–[12.8 µM]	–[17.5 µM]	–[17.4 µM]	·	·
Oc1ccc(Nc2nnc(-c3ccc(O)cc3)c3ccccc23)cc1	15.8µM	?	–	–	–	–
O=C(Cl)COCc1ccccc1	·	–	–	–	·	·
COCCCNC(=S)NCCc1ccc(F)cc1	–	–	–	–	–	–
COCCCNC(=S)Nc1ccc(C)cc1	–	–	–	–	–	·
Cc1oc(-c2ccccc2F)nc1CS(=O)(=O)CC(=O)N1CCN(c2ccc(Cl)cc2)CC1	–	·	·	·	·	·
CN1CCN(C2Cc3ccccc3Sc3ccc(Cl)cc32)CC1 (centres undefined)	·	?	–	–	–	·
CN1CCN(Cc2nc3ccccc3c(=O)n2Cc2nc(-c3ccc4ccccc4c3)cs2)CC1	–	11µM	–	–	–	?
CCCCc1nc2c(c3c1C[C@H](C)OC3)CN(C(=O)NCc1ccco1)CC2	·	–[12.8 µM]	–[17.5 µM]	–[17.4 µM]	–	·
Cc1c(NCc2nc3ccccc3[nH]2)c(=O)n(-c2ccccc2)n1C	11µM	–	–	–	–	–
Nc1ccc(Nc2ccccc2)c(Cl)c1	35µM	–	–	–	–	–
C=C(C)c1cccc(C(C)(C)NC(=O)Nc2cccnc2)c1	–	22µM	·	·	·	·
Oc1ccc(Nc2nc(-c3ccccc3F)nc3ccccc23)cc1	–	?	·	·	·	·
COc1ccccc1NC(=S)N(CCCN1CCOCC1)Cc1cn(C)c2ccccc12	–	?	–	–	–	–
CC(/C=C/C(=O)NO)=C\[C@@H](C)C(=O)c1ccc(N(C)C)cc1	·	17.8µM!	–	–	–	·
CC(C)NC(=S)N/N=C/c1c[nH]c2ccccc12	–	–	–	–	–	–
O=c1oc2ccccc2c2oc3cc(O)c(O)cc3c12	28.2µM	–	–	–	–	·
Cc1ccc(-c2nc3ccc(Br)cn3c2Nc2ccc3c(c2)OCO3)o1	–	·	·	·	·	·
CCOc1c(Br)cc(CNc2ccc(N3CCN(C(C)=O)CC3)cc2)cc1OC	31.6µM	–	–	–	–	·
CC(C)CO/N=C1/C[C@@H](O)[C@@H](O)[C@@H]2[C@@H]3C(=O)N(Cc4ccccc4)C(=O)[C@H]3CC[C@@H]12	·	–[12.8 µM]	–[17.5 µM]	–[17.4 µM]	·	·
